Experimental data from paper PMC7819943, “Rice protein-binding microarrays: a tool to detect cis-acting elements near promoter regions in rice”.
The full ranking holds about 68,000 sequences; the median of “fluorescence intensity (a.u.)” is about 9,100, and the highest 2% start at about 16,000. This excerpt belongs to a sample that is enriched for the highest values.

The sequences below were run against OsWRKY34 (Oryza sativa, UniProt Q0JBA9 1-250) (assay: protein-binding microarray (RPBM); PBS, 2% BSA, 51.3 ng/ul salmon testes DNA, 50 uM zinc acetate, 200 nM TF, 25 C, 1 h; high values mean tight binding). Conditions: protein: recombinant; tags: N-terminal polyhistidine and DsRed monomer fusion (pET32a); label: CyDye5-dUTP incorporated in the synthesized complementary strand; 3' TTTTT single-stranded linker to array surface; dsDNA, one strand shown.
Sequence of OsWRKY34 (Q0JBA9 entry or part of it): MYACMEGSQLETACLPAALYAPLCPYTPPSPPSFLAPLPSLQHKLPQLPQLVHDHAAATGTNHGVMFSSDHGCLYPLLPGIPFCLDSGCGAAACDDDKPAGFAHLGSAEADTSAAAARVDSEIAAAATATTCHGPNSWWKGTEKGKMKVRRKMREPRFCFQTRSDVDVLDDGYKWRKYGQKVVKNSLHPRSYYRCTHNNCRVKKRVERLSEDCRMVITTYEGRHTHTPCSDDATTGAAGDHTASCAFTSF
Summary of the method: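 In PBS with 2% BSA, salmon testes DNA and 50 µM zinc acetate, 200 nM protein was incubated on a custom Agilent array at 25 °C for 1 h and then washed off. The array had been made double-stranded by primer extension with Cy5-dUTP and blocked with 2% BSA. The proteins were transcription factors fused N-terminally to polyhistidine and DsRed, expressed in E. coli BL21-CodonPlus and purified on Ni–NTA. The binding signal is per-feature fluorescence intensity (arbitrary units) from an Axon 4000B scanner.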
In the case of “AATCACCATCATCGCTGTTTGGGAGGGTCTGCCTGGCTTACGGAGTCACCTAGTGCAG”, the binding signal is reported as 13100 fluorescence intensity (a.u.).
“ATCTCCCGCGGTTTCGATTTGGGTTTATTTGGGCGGTGGGCGGAGTCACCTAGTGCAG” was tested, and the binding signal was 18800 fluorescence intensity (a.u.).
For “AGTTACCGTTCTAGTCAGGGGCGGATCCAGCGTGGGGCGGCGGAGTCACCTAGTGCAG”, the binding signal was 12600 fluorescence intensity (a.u.).
With “CGCGGGGAGGGAGGGAGGGAAGGAGAGGAGGAAGAGGATGCGGAGTCACCTAGTGCAG” the binding signal was 9410 fluorescence intensity (a.u.).
“TTTTTATTCCACCGCTTTGTCGTTCTCGCAATCTCGCTGTCGGAGTCACCTAGTGCAG” was tested, and the binding signal was 17700 fluorescence intensity (a.u.).
With “GAGTTAGCCATGGCCTGTCAATTACTGGAACTCTGTTGTACGGAGTCACCTAGTGCAG” the binding signal was 8220 fluorescence intensity (a.u.).
“ATGTTGTTTGTTATGATGCTGTTCTTTTGTTGTTGTTTACCGGAGTCACCTAGTGCAG” was tested, and the binding signal was 11700 fluorescence intensity (a.u.).
With “GGGGCGGAAACGGGCGAGGGAGGCGCGGGGAGGGTTTAAACGGAGTCACCTAGTGCAG” the binding signal was 22600 fluorescence intensity (a.u.).
With “GTTAGGGTTTTTTTTATTTTTCGATTTTTTTTGTGTTTTTCGGAGTCACCTAGTGCAG” the binding signal was 12000 fluorescence intensity (a.u.).
“TAGATGACGTCGTTGACTTTTTCTCACATGTTTGACCATTCGGAGTCACCTAGTGCAG” was tested, and the binding signal was 28800 fluorescence intensity (a.u.).
In the case of “GGGCATTGAGTGGTGGGGACGTGTGGGAGGCAGGCGGAGACGGAGTCACCTAGTGCAG”, the binding signal is reported as 9540 fluorescence intensity (a.u.).
With “GGGGATCAGGAGGGATGGGGATTGGGGAGACGAGTGGATGCGGAGTCACCTAGTGCAG” the binding signal was 8330 fluorescence intensity (a.u.).
In the case of “CGGAGGCGAGTGGGTGGGTGGTGGTCCAGTGCGGTGGTGCCGGAGTCACCTAGTGCAG”, the binding signal is reported as 9800 fluorescence intensity (a.u.).
With “TGTACAGTTGGTTCTTTTCTTTTTTTTTTTCAGTTGAGTCCGGAGTCACCTAGTGCAG” the binding signal was 9330 fluorescence intensity (a.u.).
“ACCCGCACACCGTCCCGTGCCAGCTGCCTCGCCACCGTTCCGGAGTCACCTAGTGCAG” was tested, and the binding signal was 11900 fluorescence intensity (a.u.).
In the case of “ATCAACCATGAACCATCCGCGCCCGCGCACCTCCTCCTCTCGGAGTCACCTAGTGCAG”, the binding signal is reported as 8100 fluorescence intensity (a.u.).
“CGACAAAATTCAACCGTAATTTCAACGTTTTCCTAACTTTCGGAGTCACCTAGTGCAG” was tested, and the binding signal was 8990 fluorescence intensity (a.u.).
For “ATCATTTAATTCCTGCGTTTTTCCTGCGATTCAATCAAACCGGAGTCACCTAGTGCAG”, the binding signal was 11300 fluorescence intensity (a.u.).
With “CTCCGTCACTCAGATTTAATACATGACTCTCTATTATTCCCGGAGTCACCTAGTGCAG” the binding signal was 9060 fluorescence intensity (a.u.).
“ACTCACACTAGCTTGAAACTATCTGCGTACTCAAATTCAACGGAGTCACCTAGTGCAG” was tested, and the binding signal was 8080 fluorescence intensity (a.u.).
In the case of “AAGCTGGTTTGGCTAATTGTGTTGTGTAACTATAAATCTTCGGAGTCACCTAGTGCAG”, the binding signal is reported as 8280 fluorescence intensity (a.u.).
With “GGGCGGGCGGGCTCGAGGTTGTGGTGGGGCGTGTGGCAGGCGGAGTCACCTAGTGCAG” the binding signal was 18200 fluorescence intensity (a.u.).
With “GACTTTTTTAAACATATTTGACCGTTCGTTTTATTCAAAACGGAGTCACCTAGTGCAG” the binding signal was 8190 fluorescence intensity (a.u.).
For “GGTTTCAAGAAAAGGAAAAGAAAAACTAAACGTAGTATAACGGAGTCACCTAGTGCAG”, the binding signal was 11300 fluorescence intensity (a.u.).
In the case of “TTCGTTTTTCTTTTTTTTTTGATGGGGAGGTTGTAAAATGCGGAGTCACCTAGTGCAG”, the binding signal is reported as 13800 fluorescence intensity (a.u.).
For “ACCCAAAGCCACCCGCAACAACCGACGACGACGACGACCGCGGAGTCACCTAGTGCAG”, the binding signal was 18200 fluorescence intensity (a.u.).
“AATGTTTGACACCGTTGACTTTTTAGTACGTGTTTGTCCACGGAGTCACCTAGTGCAG” was tested, and the binding signal was 30200 fluorescence intensity (a.u.).
For “ACTCCATTTACGGGCAACTCTTGCTTGCGCAACGGGCCTTCGGAGTCACCTAGTGCAG”, the binding signal was 8790 fluorescence intensity (a.u.).
In the case of “CGCACTGGCGGGGCTTGGAGCTGGGGTTTCTAGGGTTTGGCGGAGTCACCTAGTGCAG”, the binding signal is reported as 8980 fluorescence intensity (a.u.).
With “TTTTTGTTTTTTAATTGTGGAGTTTGGGAGGAGGAGGGGACGGAGTCACCTAGTGCAG” the binding signal was 9870 fluorescence intensity (a.u.).
For “GTGTTTCCCATGGTTTGCACCAGTCTCCTCTGATGCAGTCCGGAGTCACCTAGTGCAG”, the binding signal was 26400 fluorescence intensity (a.u.).
With “CCTAGCCCTAATTGATCCTTGCCTCGATGTTTTCCCTCCGCGGAGTCACCTAGTGCAG” the binding signal was 10100 fluorescence intensity (a.u.).
For “TGCTTGTTCCGGTTCCTTCCCAACCCTTTTGCAAGAACACCGGAGTCACCTAGTGCAG”, the binding signal was 9120 fluorescence intensity (a.u.).
In the case of “CTGTAGAGAAATACTACACTACTGTACACTACATTCCTGCCGGAGTCACCTAGTGCAG”, the binding signal is reported as 8350 fluorescence intensity (a.u.).
For “TCACCATCTCGACTCAGCCAATCCATTTCTAAATTTTATACGGAGTCACCTAGTGCAG”, the binding signal was 8690 fluorescence intensity (a.u.).
In the case of “GGGAGGGGCGGCCCAGCGGCAGCGGAGGGGAGGGAGGATGCGGAGTCACCTAGTGCAG”, the binding signal is reported as 8640 fluorescence intensity (a.u.).
“GCGCGCGCCGGCCTCCGTCTTCCTCCGCGGGTGCGCCACCCGGAGTCACCTAGTGCAG” was tested, and the binding signal was 10400 fluorescence intensity (a.u.).
“GGGGTGTGTGTGCTCGGCTACTCCGGTGGGTCGGGTCTGGCGGAGTCACCTAGTGCAG” was tested, and the binding signal was 12700 fluorescence intensity (a.u.).
In the case of “TACTCCTCGTCATTTTGGTTTTGGTTTTGGTTTGGGTGGTCGGAGTCACCTAGTGCAG”, the binding signal is reported as 10400 fluorescence intensity (a.u.).
“ACCCGAGATCTGATTCACTACCGCCGCCGGATCAAGCCACCGGAGTCACCTAGTGCAG” was tested, and the binding signal was 8320 fluorescence intensity (a.u.).
For “AATGAAAAATGGGGATGGGATTGGGATTGAGAAATGAATGCGGAGTCACCTAGTGCAG”, the binding signal was 9280 fluorescence intensity (a.u.).
For “AACCATAAAACATGTGATTCTTTTTTTTAACCAAAACTTACGGAGTCACCTAGTGCAG”, the binding signal was 8130 fluorescence intensity (a.u.).
With “GGTTTCGTTGGTGGGGTTTTTTCATGGTGGCTAGGGTTTTCGGAGTCACCTAGTGCAG” the binding signal was 51100 fluorescence intensity (a.u.).
With “GATTTGATGGATTTGTTGAGAGATATGCTTCTTAAGCCAACGGAGTCACCTAGTGCAG” the binding signal was 8300 fluorescence intensity (a.u.).
For “GTGTCCTTTTCTTTTTTTTCTTCTTTTCTTTTTCTTTTTCCGGAGTCACCTAGTGCAG”, the binding signal was 9510 fluorescence intensity (a.u.).
For “TTGACACTGTTGACTTTTTAATATATGTTTGACTGTTCGTCGGAGTCACCTAGTGCAG”, the binding signal was 20400 fluorescence intensity (a.u.).
